Unmarked numbers belong to inactive results. Inconclusive results are not listed. The source made the active and inactive calls. Unless noted, calls follow the shape of the dose curve; as a rule, active = well fitted curve in the direction sought with a large enough effect in the repeat runs; inconclusive = weak or mixed curves; inactive = no such curve, though single readings can be large; an effect the other way counts as inactive or inconclusive.

For test [1], the target named is Thyrotropin-releasing hormone receptor (Homo sapiens) (UniProt P34981). In words: qHTS assay to identify small molecule agonists of the thyrotropin-releasing hormone receptor (TRHR) signaling pathway (AID 1346891; calls by dose curve; also: series mostly up to about 58 µM). A digest of the protocol: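 Agonist-mode intracellular calcium readout: kinetic fluorescence over 3 min at 1 s intervals after compound addition to TRHR-HEK293 cells (18 h seeded, 2 h dye-loaded at 37 C). Fifteen concentrations, triplicates.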
Thyrotropin-releasing hormone receptor (Homo sapiens), sequence (P34981 whole entry, looked up): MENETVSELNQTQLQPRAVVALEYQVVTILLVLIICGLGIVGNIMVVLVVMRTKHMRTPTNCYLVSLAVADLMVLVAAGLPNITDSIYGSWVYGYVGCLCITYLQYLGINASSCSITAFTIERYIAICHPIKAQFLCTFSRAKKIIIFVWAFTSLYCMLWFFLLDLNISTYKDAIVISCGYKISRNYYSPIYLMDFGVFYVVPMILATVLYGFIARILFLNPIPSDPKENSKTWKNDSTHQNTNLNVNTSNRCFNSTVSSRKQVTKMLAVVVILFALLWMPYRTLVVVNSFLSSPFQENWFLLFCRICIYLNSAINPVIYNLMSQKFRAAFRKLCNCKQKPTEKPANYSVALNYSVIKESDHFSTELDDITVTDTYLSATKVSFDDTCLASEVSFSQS
(In general: In qHTS, concentration-response curves come from the screen itself.)

The nature of test [2]: Human pregnane X receptor (PXR) small molecule agonists, qHTS cell viability counter screen (AID 1346977). Also: nearly all actives have a fitted effect of over 50% in size. Also: potency is read from the fitted curve at half-maximal effect. The method in brief: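 Same-well viability read: CellTiter-Fluor added after 23 hr compound exposure, fluorescence measured 1 hr later. Cells were PXR-Luc HepG2 seeded at 2,000/well in 5% charcoal-stripped FBS medium, rested 5 hr before dosing at 37 C.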
A short description of test [3]: Caspase-3/7 induction in HepG2 cells by small molecules, qHTS assay (AID 1346978). Also: nearly all actives have a fitted effect of over 15% in size. The method in brief:
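Caspase-3/7 induction was measured by Caspase-Glo 3/7 luminescence (30 min, room temperature) after a 17 hr compound exposure of wild-type HepG2 cells seeded at 2,000 per well and pre-incubated 5 hr.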

The nature of test [4]: Caspase-3/7 induction in CHO-K1 cells by small molecules, qHTS cell viability counter screen (AID 1346979). Also: nearly all actives have a fitted effect of over 35% in size. Also: potency is read from the fitted curve at half-maximal effect. The method in brief:
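Cytotoxicity counter screen: CellTiter-Fluor added to compound-treated wild-type CHO-K1 cells at 16 h (37C, 5% CO2), fluorescence measured 1 h later; same wells as caspase-3/7 measurement.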

Test [5] is described as follows: Caspase-3/7 induction in CHO-K1 cells by small molecules, qHTS assay (AID 1346980). Also: nearly all actives have a fitted effect of over 15% in size. The method in brief:
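Luminescent Caspase-Glo 3/7 read (30min, room temperature) quantified apoptosis induction. Cells were wild-type CHO-K1, treated with compound for 17hr at 37 C and 5% CO2.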

A short description of test [6]: Caspase-3/7 induction in HepG2 cells by small molecules, qHTS cell viability counter screen (AID 1346981). Also: nearly all actives have a fitted effect of over 30% in size. Also: potency is read from the fitted curve at half-maximal effect. As to activity change, negative = cytotoxicity: series mostly up to about 92 µM. A digest of the protocol: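 Counter screen for cytotoxicity: HepG2 exposed 16 hr to compounds, then CellTiter-Fluor viability signal (fluorescence, 1 hr reagent incubation).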
Test [7] has as its target Nuclear receptor subfamily 1 group I member 2 (Homo sapiens) (UniProt O75469). In words: Human pregnane X receptor (PXR) small molecule agonists, qHTS assay (AID 1346982). Also: nearly all actives have a fitted effect of over 35% in size. Also: potency is read from the fitted curve at half-maximal effect. A digest of the protocol:
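Luminescence (ONE-Glo, 30 min RT) after 24 hr compound exposure of PXR-Luc HepG2 cells; cells rested 5 hr post-plating in 5% charcoal-stripped FBS medium.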

Test [8] addresses Nuclear receptor subfamily 1 group I member 2 (Rattus norvegicus) (UniProt Q9R1A7). In words: Rat pregnane X receptor (rPXR) activation by small molecules, qHTS assay (AID 1346983). Also: nearly all actives have a fitted effect of over 20% in size. The conditions noted are these: rPXR luciferase reporter cells, One-Glo luminescence, 24 h; max activation: stronger effect = higher value. The method in brief:
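Luminescent readout (One-Glo luciferase, 30 min room temperature) followed 24 hr compound treatment at 37 C of rPXR cells plated 2,000 per well and preincubated 5hr; qHTS format with compounds delivered in DMSO.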

Test [9] concerns the target Nuclear receptor subfamily 1 group I member 2 (Homo sapiens) (UniProt O75469). In words: CYP3A4 induction through human pregnane X receptor (PXR) by small molecules, qHTS assay (AID 1346984). Also: nearly all actives have a fitted effect of over 40% in size. A digest of the protocol: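 DPX-2 reporter cells; 24h cpd, 37C; Luciferin-IPA 3uM final x3h; One-Glo 30 min RT; lumi read.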
For test [10] the target is unchanged. The test can be described thus: Human pregnane X receptor (PXR) activation by small molecules, qHTS assay (AID 1346985). Also: nearly all actives have a fitted effect of over 40% in size. The method in brief: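 DPX-2 cells (HepG2 co-transfected with a PXR response element and a CYP3A4-promoter luciferase construct) were seeded at 2,000 per well, rested 5 hr at 37C, then exposed to DMSO-dissolved compounds for 24 hr. Activation was read as luciferase luminescence.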
% is scaled to controls: 0 for no effect and ±100 for the full control effect.

Nuclear receptor subfamily 1 group I member 2 (Homo sapiens), sequence (O75469 whole entry, looked up): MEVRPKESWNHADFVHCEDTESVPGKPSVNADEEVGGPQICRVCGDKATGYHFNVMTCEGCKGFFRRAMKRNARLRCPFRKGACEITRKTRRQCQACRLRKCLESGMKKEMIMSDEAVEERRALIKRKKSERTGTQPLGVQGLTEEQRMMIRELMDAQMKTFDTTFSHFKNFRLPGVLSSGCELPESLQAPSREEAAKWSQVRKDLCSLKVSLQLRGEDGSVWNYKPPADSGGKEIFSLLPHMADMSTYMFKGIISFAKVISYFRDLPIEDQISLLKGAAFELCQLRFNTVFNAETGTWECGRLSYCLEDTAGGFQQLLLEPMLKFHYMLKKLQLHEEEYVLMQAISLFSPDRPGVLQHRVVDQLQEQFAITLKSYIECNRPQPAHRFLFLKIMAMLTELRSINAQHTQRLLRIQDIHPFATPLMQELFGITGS
Nuclear receptor subfamily 1 group I member 2 (Rattus norvegicus), sequence (Q9R1A7 whole entry, looked up): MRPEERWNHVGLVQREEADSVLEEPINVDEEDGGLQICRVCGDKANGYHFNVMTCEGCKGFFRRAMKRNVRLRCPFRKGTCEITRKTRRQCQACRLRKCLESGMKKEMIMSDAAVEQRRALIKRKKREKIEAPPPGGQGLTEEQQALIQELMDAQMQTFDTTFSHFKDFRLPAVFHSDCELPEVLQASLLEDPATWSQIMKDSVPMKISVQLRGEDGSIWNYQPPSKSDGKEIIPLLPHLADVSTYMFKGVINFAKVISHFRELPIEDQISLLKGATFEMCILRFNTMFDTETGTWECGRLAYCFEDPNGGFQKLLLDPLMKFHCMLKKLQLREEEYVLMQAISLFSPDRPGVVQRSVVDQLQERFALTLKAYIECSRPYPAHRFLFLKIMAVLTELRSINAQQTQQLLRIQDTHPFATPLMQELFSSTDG

For `CCCCCCCCCC/C=C/C#N`, the Potency entry in [1], in test [2], in test [3], in [4], in test [6] and in [7] was “inactive” in each case. The molecule was classed as inactive in [5].

Consider `O=C(O)C(=O)Cc1c[nH]c2ccccc12`, for which the Potency result in test [1], in test [2], in test [3], in test [4] and in [6] was “inactive” throughout. Moreover, the call in [5] was inactive. Also, the Potency in test [7] was 30.6 µM (active).

For `CC(C)Nc1nc(N)nc(Cl)n1`, the Potency entry in [1], in test [2], in test [3], in [4], in test [6] and in [7] was “inactive” in each case. For the same molecule, in test [5], the result was inactive.

For the molecule `ICCc1ccccc1`, the Potency result in [1], in [2], in [3], in test [4] and in [6] was “inactive” throughout. In test [5], the outcome was inactive. In addition, the Potency in test [7] is 59.9 µM (active).

As to `CC(C)S`, the Potency result in test [1], in [2], in [3], in [4], in test [6] and in test [7] was “inactive” in each case. For the same molecule, the call in [5] was inactive.

On to `COC(=O)/C=C(/C)N`, for which the Potency entry in test [1], in [2], in test [3], in test [4], in test [6] and in test [7] was “inactive” throughout. Further, the molecule was called inactive in test [5].

For the molecule `FC(F)(F)c1ccccc1`, the Potency result in test [1], in test [2], in test [3], in test [4], in test [6] and in test [7] was “inactive” in each case. Besides, the result in [5] was inactive.

Turning to `CC(C)(C)c1cccc(O)c1`, the Potency result in test [1], in [2], in test [3], in [4], in test [6] and in test [7] was “inactive” each time. Moreover, the outcome in test [5] was inactive.

`CC(C)=CCCC(C)CCOC=O` (stereo unspecified): the Potency result in test [1], in test [2], in test [3], in test [4], in test [6] and in test [7] was “inactive” in each case. The outcome in [5] was inactive.

On to `N#Cc1ccc(C(c2ccc(C#N)cc2)n2cncn2)cc1`, for which the Potency result in test [1], in [2], in [3], in test [4], in test [6] and in test [7] was “inactive” in each case. For the same molecule, the Potency result in test [9] and in test [10] was “inactive” throughout. Moreover, the outcome in test [5] was inactive. Besides, in test [8], the max activation is 0.445%.

As to `CCCCCCCCOC(=O)CCCCCCCCC(=O)OCCCCCCCC`, the Potency result in test [1], in test [2], in test [3], in test [4], in [6] and in test [7] was “inactive” in each case. In addition, in [5], the outcome was inactive.

In the case of `CC(C)(C)C1CCCCC1=O` (stereo unspecified), the Potency entry in test [1], in test [2], in [3], in [4], in test [6] and in test [7] was “inactive” throughout. Besides, in test [5], the result was inactive.

Turning to `CC(C)C(=O)OCC(C)(C)C(O)C(C)C` (stereo unspecified), the Potency result in [1], in [2], in [3], in test [4], in test [6] and in [7] was “inactive” each time. In addition, the outcome in test [5] was inactive.

`COC(C)CCO` (stereo unspecified): the Potency result in test [1], in [2], in [3], in test [4], in test [6] and in test [7] was “inactive” throughout. Also, in test [5], the molecule was called inactive.

As for `CCN(CC)CC1CCCCN1CC(=O)N1c2ccccc2C(=O)Nc2cccnc21` (stereo unspecified), the Potency result in test [1], in test [2], in test [3], in test [4], in [6] and in test [7] was “inactive” each time. Besides, the Potency result in test [9] and in test [10] was “inactive” in each case. For the same molecule, the call in [5] was inactive. In test [8], the max activation was -0.899%.

`NS(=O)(=O)c1cc(-c2nn[nH]n2)c(NCc2cccs2)cc1Cl`: the Potency result in [1], in [2], in test [3], in test [4], in test [6] and in test [9] was “inactive” each time. The Potency result in test [10] is “inactive”. For the same molecule, in test [5], the result was inactive. For the same molecule, in test [7], the Potency is 13.3 µM (active).

Consider `CCCCCCC`, for which the Potency result in test [1], in test [2], in test [3], in test [4], in test [6] and in [7] was “inactive” throughout. In [5], the molecule was classed as inactive.

As for `CC[C@H]1CC[C@H](NCc2cc3c(cc2OC)[C@H]2C[C@H]2C(=O)N3C)[C@H](c2ccccc2)N1`, the Potency entry in test [1], in test [3] and in [6] was “inactive” in each case. In addition, the Potency was 30.6 µM (active) in test [2], 24.3 µM (active) in test [4] and 17.2 µM (active) in [7]. Also, the outcome in [5] was inactive.

For `CN1CCN(c2c(F)cc3c(=O)c(C(=O)O)cn(CCF)c3c2F)CC1`, the Potency result in test [1], in test [2], in test [3], in test [4], in test [6] and in test [7] was “inactive” each time. Besides, the Potency result in test [9] and in [10] was “inactive” in each case. In addition, the outcome in [5] was inactive. Besides, the max activation in test [8] was -0.524%.

On to `O=C(O)c1ccccc1Nc1cc(Cl)ccc1C(=O)O`, for which the activation in [1] was -0.215% [at 11.8 µM]; in [7] it was 5.75% [at 19 µM]. For the same molecule, the activity change, negative = cytotoxicity in [2] was 7.26% [at 19 µM]; in test [4] it was 5.08% [at 19 µM]; in test [6], 3.27% [at 19 µM]. Besides, in test [3], the caspase activation is 0.287% [at 19 µM]. The caspase-3/7 activation in test [5] is 1.36% [at 19 µM].

As to `NCCCN1CCN(CCCN)CC1`, the Potency entry in [1], in test [2], in [3], in test [4], in test [6] and in test [7] was “inactive” in each case. For the same molecule, the outcome in [5] was inactive.

With `O=C1C=CC(=O)O1`, the Potency result in test [1], in [2], in [3], in test [4], in test [6] and in test [7] was “inactive” throughout. In addition, in test [5], the molecule was classed as inactive.

For `CCOC(=O)c1ccccc1O`, the Potency result in [1], in [2], in test [3], in test [4], in [6] and in test [7] was “inactive” in each case. Moreover, the Potency result in test [9] and in test [10] was “inactive” in each case. In addition, in test [5], the call was inactive. In addition, in test [8], the max activation is -7.66%.

In the case of `CC1=NN(c2cc(Cl)c(S(=O)(=O)O)cc2Cl)C(=O)C1N=Nc1ccc(S(=O)(=O)O)cc1` (stereo unspecified), the Potency entry in test [1], in [3] and in test [7] was “inactive” throughout. Also, the Potency is 54.5 µM (active) in test [2], 54.5 µM (active) in test [4] and 48.6 µM (active) in test [6].

Take `COc1ccccc1OCC(O)COC(N)=O` (stereo unspecified): the Potency entry in test [1], in [2], in [3], in [4], in test [6] and in test [7] was “inactive” in each case. Also, the Potency entry in [9] and in test [10] was “inactive” in each case. The molecule was called inactive in test [5]. Also, the max activation in test [8] was 0.101%.

With `CS(=O)(=O)c1ccc([C@@H](O)[C@@H](CF)NC(=O)C(Cl)Cl)cc1`, the Potency entry in test [1], in test [2], in test [3], in test [4], in [6] and in [7] was “inactive” throughout. Further, the Potency entry in test [9] and in [10] was “inactive” throughout. Besides, the call in [5] was inactive. In test [8], the max activation is -1.93%.

With `OCc1ccccc1O`, the Potency result in test [1], in [2], in [3], in test [4], in test [6] and in test [7] was “inactive” each time. The Potency entry in test [9] and in test [10] was “inactive” in each case. The molecule was classed as inactive in test [5]. Also, the max activation in test [8] is 11.7%.
